The sample as a whole holds a higher share of hits than the screen did.
TDP1 cell CPT: qHTS for Inhibitors of human tyrosyl-DNA phosphodiesterase 1 (TDP1): qHTS in cells in presence of CPT; Potency, µM (series often up to 46.2 µM), for inactives: at the top dose activity change, negative = growth inhibition, usual class: inhibitors; 420,000 tested, 12% active; chicken DT40 Tdp1-/-;hTDP1 cells + 20 nM CPT, ATP luminescence, 48 h; also: potency is read from the fitted curve at half-maximal effect; nearly all actives have a fitted effect of over 55% in size
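Chicken DT40 Tdp1-/- cells complemented with human TDP1, 400 cells/well, exposed to compounds plus 20 nM camptothecin for at least 48 h at 37 C; viability read as ATP content by CellTiter-Glo luminescence.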
IL-1B inflam inh: qHTS for Inhibitors of Inflammasome Signaling: IL-1-beta AlphaLISA Primary Screen. THP-1 LPS/ATP IL-1B secretion, AlphaLISA, 16 h; hits give low values. activity change, % at 57.5 µM. 360,000 tested, 4.7% active. AID 743279, 2014; in the data active = activity change below about -50%; inconclusive = mostly about -30% to -49%
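Secreted IL-1B measured by AlphaLISA bead assay after 16 h compound exposure of THP-1 cells; compounds (final up to 57.5 uM) added 1 h before LPS (250 ng/mL) and ATP (1.25 mM) stimulation; lower signal means less secretion.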
HT1080NT lethal: qHTS for induction of synthetic lethality in tumor cells producing 2HG: qHTS for the HT-1080-NT fibrosarcoma cell line. HT-1080-NT fibrosarcoma viability, CellTiter-Glo ATP luminescence, 48 h. Potency, µM (series often up to 46.1 µM), inactives show top-dose activity, negative = less viability, most hits filed as cytotoxic. 360,000 tested, 1.6% active. AID 686970, 2013;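 also: NT is the 2HG producing partner of a matched IDH1 knockdown line; potency is read from the fitted curve at half-maximal effect; 0% = DMSO-treated cells and -100% = media-only wells without cells; nearly all actives have a fitted effect of over 55% in size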
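750 cells/well, RPMI + 5% FBS; 2 h settle, compound pin-transfer, 48 h at 37 degrees C. CellTiter-Glo 10 min RT, luminescence. Normalized to DMSO and media-only wells.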
12-LOX inh: Primary qHTS assay for inhibitors of human arachidonate 12S-lipoxygenase (ALOX12): Round 2 | Polyunsaturated fatty acid lipoxygenase ALOX12 (Homo sapiens), P18054 | purified 12hLO, xylenol orange hydroperoxide absorbance | Potency, µM (top dose mostly 108 µM), for inactives: top-dose activity change, negative = inhibition, actives largely listed as inhibitors | 580,000 tested, 1.1% active | AID 1671190, 2021; also: potency is read from the fitted curve at half-maximal effect
Target sequence (P18054 whole entry, looked up): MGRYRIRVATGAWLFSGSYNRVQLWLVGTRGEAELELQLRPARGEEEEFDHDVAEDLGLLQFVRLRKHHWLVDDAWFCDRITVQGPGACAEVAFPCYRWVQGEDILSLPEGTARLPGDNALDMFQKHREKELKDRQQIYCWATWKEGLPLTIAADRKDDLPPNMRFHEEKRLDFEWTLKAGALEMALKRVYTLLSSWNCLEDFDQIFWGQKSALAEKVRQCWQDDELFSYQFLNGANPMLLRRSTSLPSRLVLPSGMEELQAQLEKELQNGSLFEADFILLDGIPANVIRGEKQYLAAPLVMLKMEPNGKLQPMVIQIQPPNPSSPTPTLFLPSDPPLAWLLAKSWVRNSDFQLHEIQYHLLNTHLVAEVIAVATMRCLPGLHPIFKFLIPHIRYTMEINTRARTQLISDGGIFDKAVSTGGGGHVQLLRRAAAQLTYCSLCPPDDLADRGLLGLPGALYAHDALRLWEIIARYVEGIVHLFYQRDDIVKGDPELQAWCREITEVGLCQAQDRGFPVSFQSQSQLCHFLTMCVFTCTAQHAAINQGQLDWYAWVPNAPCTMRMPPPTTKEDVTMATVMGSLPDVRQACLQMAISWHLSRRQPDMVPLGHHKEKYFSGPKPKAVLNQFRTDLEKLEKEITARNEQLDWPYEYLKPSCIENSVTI
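Purified human 12hLO at 150 nM in 25 mM Hepes, 0.01% Triton X-100, pH 7.0, preincubated 15 min at room temperature with compound. Reaction started with 40 uM arachidonic acid, 30 min at room temperature. Hydroperoxide measured by Fe-xylenol orange, 573/405 nm absorbance ratio.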
HT1080 IDH1KD tx: qHTS for induction of synthetic lethality in tumor cells producing 2HG: qHTS for the HT-1080-IDH1KD cell line. HT-1080 IDH1 knockdown viability, ATP luminescence, 48 h. Potency, µM (highest dose often 46.1 µM), for the others: at the highest dose activity, negative = toxicity, usual class: cytotoxic. 360,000 tested, 2% active;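 also: potency is read from the fitted curve at half-maximal effect; 0% = DMSO wells and -100% = cell-free medium wells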
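HT-1080-IDH1KD cells (IDH1 knocked down), 750/well in RPMI with 5% FBS, treated with compound 48 h at 37 degrees C. Viability by CellTiter-Glo luminescence, normalised to DMSO and no-cell wells; concentration-response curves classed.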
TDP1 cell noCPT: qHTS for Inhibitors of human tyrosyl-DNA phosphodiesterase 1 (TDP1): qHTS in cells in absence of CPT | DT40 Tdp1-/- hTDP1 cells, no CPT, ATP luminescence, 48 h | 420,000 tested, 15% active | Potency, µM (titrated, usually from 46.2 µM), inactives show at the top dose activity change, negative = growth inhibition, usual class: inhibitors; also: potency is read from the fitted curve at half-maximal effect; nearly all actives have a fitted effect of over 55% in size
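No-CPT arm: Tdp1-/-;hTDP1 DT40 cells (400/well) plus compounds, incubated ≥48 hr at 37 °C. Readout CellTiter-Glo luminescence.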
* = called active by the depositor; ? = inconclusive; . = not tested or not shown; ! = not confirmed by another sample; [ ] = remark or other dose. Unless noted, calls follow the shape of the dose curve; as a rule, active = well fitted curve in the direction sought with a large enough effect; inconclusive = small, poorly fitted or top-dose-only effect, or another doubt; inactive = no such curve, though single readings can be large; an effect the other way counts as inactive or inconclusive. Unless noted, % is scaled to controls: 0 for no effect and ±100 for the full control effect.

SMILES	TDP1 cell CPT	IL-1B inflam inh	HT1080NT lethal	12-LOX inh	HT1080 IDH1KD tx	TDP1 cell noCPT
Cc1ccc(C)c(S(=O)(=O)N2CCN(C(=O)CCNS(=O)(=O)c3ccc(C)c(C)c3)CC2)c1	?	-4.9	-8.8%	-0.5%	-25.1%	18.4µM*
CCOC(=O)c1c(CSc2ccccc2)n(C)c2cc(Br)c(OC)c(O)c12	?	-27.2	-1.2%	8.8%	3.4%	?
O=C(NCCO)c1cc2c([nH]c3ccccc32)c(-c2ccccc2)n1	?	?	-24.7%	?	-28.8%	16.4µM*
CCCCn1cc(S(=O)(=O)c2ccc(OC)cc2)c(=O)c2cc(F)c(N3CCCC3)cc21	11.6µM*	.	.	-12.1%	.	10.3µM*
O=c1[nH]c2cc3c(cc2cc1C(c1nnnn1Cc1ccccc1)N1CCCc2ccccc21)OCO3 (stereo not drawn)	20.6µM*	28.4	-26.6%[9.24 µM]	-28.7%	?	23.1µM*
OCCN(Cc1ccccc1)C(=S)Nc1ccc(Cl)cc1Cl	?	-56.0*	-18.9%	0.0%	-21.5%	?
CC(=O)c1c(O)c(C)c(O)c2c1OC1=CC(=O)C(C(C)=O)C(=O)[C@@]12C (stereo partly drawn)	18.4µM*!	2.5	-2.4%	?	-6.3%	?
CCCc1nn2c(=O)cc(COC(=O)c3cccc(NC(=O)COc4ccc(F)cc4)c3)nc2s1	0.9%	.	.	-10.9%	.	-10.9%
OCCNc1nc2ccccc2n1CC(O)c1ccccc1 (stereo not drawn)	-23.8%	7.9	25.4%	-4.5%	28.4%	?
CN(CCC#N)c1ccc(C=C(C#N)c2cccc(C(F)(F)F)c2)cc1	16.4µM*	-28.1	?	.	-29.3%	23.1µM*
COc1ccc(CN(Cc2ccccc2)C(C)=O)cc1COc1ccc(NC(C)=O)cc1	?	.	?	.	?	11.2µM*
COc1cccc(CC(NC(C)=O)C(=O)NC2CCN(C(=O)c3ccc(Cl)cc3)CC2)c1 (stereo not drawn)	-21.9%	-5.2	25.2%	-16.2%	11.3%	5.8µM*
CC1CCCCN1C(=O)CSc1nc2cc3c(cc2c(=O)n1Cc1ccc2c(c1)OCO2)OCO3 (stereo not drawn)	20.6µM*	?	-18.1%	?	-9.1%	23.1µM*
CCCCOc1ccc(-c2csc(-c3nc(-c4ccc(F)cc4)cs3)n2)cc1	.	.	.	-26.1%	.	.
O=C1CC(C(=O)NC2CCCCC2)C(c2ccccc2)O1 (stereo not drawn)	-27.0%	15.9	16.1%	0.0%	-3.7%	-2.0%
CCOc1ccc(-c2nc(S(=O)(=O)c3ccccc3)c(NC)o2)cc1	14.1%	5.0	-8.3%	0.0%	17.6%	-0.4%
CCc1c(C(C)=O)oc2ccc(C)cc12	.	.	.	22.0%	.	.
COCCC(=O)N1CCCC(CCC(=O)NCc2ccc(F)c(F)c2)C1 (stereo not drawn)	-19.1%	-0.4	10.0%	-7.7%	-0.6%	-4.6%
Cc1cccn2c(=O)c3cc(C(=O)NCC4CCCO4)c(=N)n(Cc4cccnc4)c3nc12 (stereo not drawn)	18.4µM*	-11.3	12.7%	0.0%	10.7%	25.9µM*
CC1(C(=O)NCc2ccccc2Br)CCN1Cc1ccccc1OC(F)F (stereo not drawn)	?	-54.0*	?	16.0%	?	23.1µM*
CNC(=O)c1cc2c(-c3ccccc3)nn(C)c2s1	?	-10.6	-4.5%	-6.6%	0.7%	20.6µM*
CC(=O)N1c2c(cc(Br)cc2S(=O)(=O)NCc2cccnc2)CC1C (stereo not drawn)	0.5%	26.5	-3.6%	18.6%	-4.4%	-21.4%
S=C(NCc1ccncc1)Nc1ccccc1	2.3%	-0.7	-0.7%	-11.4%	-3.3%	?
Nc1ccc(-c2n[nH]c(=O)c3ccccc23)cc1N	0.461µM*	22.5	-0.9%	-0.5%	-13.2%	?
Nc1nc2ccccc2n1S(=O)(=O)c1ccc(Cl)cc1	?	-15.9	-9.3%	4.3%	-6.5%	?
SMILES	TDP1 cell CPT	IL-1B inflam inh	HT1080NT lethal	12-LOX inh	HT1080 IDH1KD tx	TDP1 cell noCPT
CCOCCCNC(=O)/C=C/c1ccc(-c2ccc(F)cc2)s1	.	.	.	4.5%	.	.
O=C(CSc1ncnc2ccccc12)c1ccco1	?	-10.5	-3.5%	.	-1.5%	20.6µM*
COCCNC(=O)[C@@H]1C[C@H](Oc2cccnc2)CN1C(=O)c1ccoc1	.	.	.	38.6%	.	.
COCCN1C(=O)CSC12CCN(C(=O)Nc1ccccc1C)CC2	.	.	.	33.3%	.	.
Cc1ccc(-c2nc(C(=O)NCCCN(C)C)cc3c2[nH]c2ccccc23)cc1	?	-17.1	?	?	?	23.1µM*
COc1ccc(NC(=O)CSc2nc3cccnc3n2C)cc1	-14.3%	-11.2	-4.9%	3.5%	-6.6%	-55.4%
CC(C)NC(=O)C1CCC(Cn2cnnn2)CC1 (stereo not drawn)	.	.	.	49.7%	.	.
CC(=O)c1cccc(NC(=O)C2CCCN2S(=O)(=O)c2cccs2)c1 (stereo not drawn)	-1.8%	20.7	14.0%	5.4%	5.4%	9.6%
c1ccc(C(c2ccccc2)N2CCN(c3nc4ccccc4n4cnnc34)CC2)cc1	?	35.9	-0.4%	17.0%	-2.5%	3.66µM*
Cc1cc(=O)oc2cc(O)cc(OCc3ccccc3)c12	?	38.3	9.9%	?	10.1%	16.4µM*

Screening results: PubChem, National Center for Advancing Translational Sciences (NCATS)
